PubChem BioAssay (EPA / NIEHS)
Several values for one entry are separate records, joined by “and”; a condition that tells them apart may be missing. Identical values can stand only once. Results filed as inconclusive are left out. The source holds several records for some structures; these can differ, active in one and inactive in another. Activity calls are given as the source filed them. The calls were made as follows, unless noted: active = hit-call score of the fitted dose curve at least 0.9, where 1 is the maximum; inactive = score below 0.9.

Columns and labels:
[1] = target: Steroid hormone receptor ERR1 (Homo sapiens) (UniProt P11474); test: ATG_ERRa_TRANS: Attagene TRANS-FACTORIAL HepG2 Assay for human Estrogen-Related Receptor alpha (ERRa) (AID 2282971; active = hit-call score of the fitted dose curve at least 0.9, where 1 is the maximum); details: HepG2 Attagene TRANS reporter, ERRa transactivation
Method in brief: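 HepG2 cells transiently transfected with GAL4-UAS reporter units and chimeric NR-Gal4 constructs; after 24 hour compound incubation, reporter mRNA quantified by RT-PCR, fluorescent labelling and capillary electrophoresis, gain of signal versus DMSO.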

[2] = target: Estrogen-related receptor gamma (Homo sapiens) (UniProt P62508); test: ATG_ERRg_TRANS: Attagene TRANS-FACTORIAL HepG2 Assay for human Estrogen-Related Receptor gamma (ERRg) (AID 2282977; active = hit-call score of the fitted dose curve at least 0.9, where 1 is the maximum;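 also: hits increase reporter signal over DMSO so potencies reflect activators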); details: HepG2 Attagene TRANS reporter, ERRg transactivation
Method in brief: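 Transient HepG2 transfectants, 24 h compound exposure, GAL4-UAS reporter mRNA by RT-PCR/6-FAM labelling/capillary electrophoresis; positive direction vs DMSO.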

[3] = BSK_3C_TissueFactor: BioMAP Diversity Plus: 3C Assay for Tissue Factor Biomarker Activity (AID 2282997); details: BioMAP 3C HUVEC, tissue factor biomarker readout; actives raise or lower the signal
Method in brief: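 HUVEC were treated 24 h, then surface tissue factor measured by ELISA and fitted bidirectionally against DMSO. Parallel SRB total-protein staining assessed overt cytotoxicity at the same time point.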

[4] = BSK_3C_uPAR: BioMAP Diversity Plus: 3C Assay for Urokinase-type plasminogen activator receptor (uPAR) Biomarker Activity (AID 2282998); details: BioMAP 3C HUVEC, uPAR biomarker ELISA; actives raise or lower the signal
Method in brief: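 Cell-surface uPAR on HUVEC (3C system) read by ELISA at 24 h post-treatment, with DMSO as baseline and fitting in both directions. Parallel cultures stained with SRB to flag overt cytotoxicity.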

[5] = BSK_4H_Eotaxin3: BioMAP Diversity Plus: 4H Assay for Eotaxin 3 Biomarker Activity (AID 2283000); details: primary human endothelial cells (HUVEC); actives raise or lower the signal
Method in brief: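 Eotaxin-3 (CCL26) levels were measured by ELISA in HUVEC primary cultures 24 h post-dosing. Gain or loss of signal was fitted in both directions, with DMSO serving as baseline and negative control.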

[6] = read-out: Intercellular Adhesion Molecule 1 (ICAM1), ICAM1 (gene 3383); test: BSK_3C_ICAM1: BioMAP Diversity Plus: 3C Assay for Intercellular Adhesion Molecule 1 (ICAM1) Biomarker Activity (AID 2283003); details: primary human endothelial cells (HUVEC); actives raise or lower the signal
Method in brief: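 Human vascular endothelial primary cells, 3C conditions, 24 h treatment. ICAM-1 by ELISA.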

[7] = read-out: Interleukin-1 alpha (IL1a), IL1A (gene 3552); test: BSK_BE3C_IL1a: BioMAP Diversity Plus: BE3C Assay for Interleukin-1 alpha (IL1a) Biomarker Activity (AID 2283016); details: primary human bronchial epithelial cells; actives raise or lower the signal
Method in brief: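 Cultures of primary human bronchial epithelial cells receive test chemical. After 24 h, IL-1a is quantified by ELISA, while parallel wells are fixed in TCA and SRB-stained for total protein. Changes in either direction are fitted relative to DMSO.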

[8] = read-out: Monocyte Chemoattractant Protein-1 (MCP1), CCL2 (gene 6347); test: BSK_3C_MCP1: BioMAP Diversity Plus: 3C Assay for Monocyte Chemoattractant Protein-1 (MCP1) Biomarker Activity (AID 2283017); details: primary human endothelial cells (HUVEC); actives raise or lower the signal
Method in brief: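 Human umbilical vein endothelial cells (3C system) exposed to chemicals for 24 h; MCP-1 quantified by ELISA against the DMSO baseline with bidirectional fitting, and parallel SRB staining used to assess cytotoxicity.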

[9] = read-out: Interleukin-8 (IL8), CXCL8 (gene 3576); test: BSK_3C_IL8: BioMAP Diversity Plus: 3C Assay for Interleukin-8 (IL8) Biomarker Activity (AID 2283020); details: primary human endothelial cells (HUVEC); actives raise or lower the signal
Method in brief: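 Human vascular endothelial cells (umbilical vein) in the 3C system; IL-8 level detected by ELISA at 24 h post-dose, with DMSO as baseline.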

[10] = BSK_3C_SRB: Viability Assessment in the BioMAP Diversity Plus: 3C Assay (AID 2283023); details: primary human endothelial cells (HUVEC);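 also: cells read 24 h after compound dosing; fitted both ways against DMSO so a hit may be signal rise or drop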
Method in brief: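 Human umbilical vein endothelial cells in the 3C system, treated 24 h. Total protein measured by 0.1% sulforhodamine B staining after 10% TCA fixation, read at 560 nm; bidirectional fit versus DMSO.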

[11] = read-out: Urokinase-type plasminogen activator receptor (uPAR), PLAUR (gene 5329); test: BSK_4H_uPAR: BioMAP Diversity Plus: 4H Assay for Urokinase-type plasminogen activator receptor (uPAR) Biomarker Activity (AID 2283030); details: primary human endothelial cells (HUVEC); actives raise or lower the signal
Method in brief: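 Human umbilical vein endothelial cells in the 4H system, 24 h after chemical dosing. Cell-surface uPAR measured by ELISA, fitted in both directions versus DMSO; cytotoxicity checked by SRB total protein in parallel cultures.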

[12] = read-out: Plasminogen activator inhibitor-1 (PAI1), SERPINE1 (gene 5054); test: BSK_BE3C_PAI1: BioMAP Diversity Plus: BE3C Assay for Plasminogen activator inhibitor-1 (PAI1) Biomarker Activity (AID 2283037); details: primary human bronchial epithelial cells; actives raise or lower the signal
Method in brief: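 PAI-1 biomarker levels in treated human bronchial epithelial cells are determined by ELISA at 24 h. Both increases and decreases relative to DMSO are fitted.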

[13] = read-out: urokinase plasminogen activator (uPA), PLAU (gene 5328); test: BSK_BE3C_uPA: BioMAP Diversity Plus: BE3C Assay for urokinase plasminogen activator (uPA) Biomarker Activity (AID 2283038); details: primary human bronchial epithelial cells; actives raise or lower the signal;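 also: uPA protein level quantified by ELISA in cell cultures; uPA read one day after compound addition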
Method in brief: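 Primary human bronchial epithelial cells, uPA measured by ELISA 24 h after dosing. Bidirectional change relative to DMSO; cytotoxicity checked in parallel cultures by sulforhodamine B total-protein staining.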

[14] = read-out: Tissue plasminogen activator (tPA), PLAT (gene 5327); test: BSK_BE3C_tPA: BioMAP Diversity Plus: BE3C Assay for Tissue plasminogen activator (tPA) Biomarker Activity (AID 2283041); details: primary human bronchial epithelial cells; actives raise or lower the signal
Method in brief: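 Bidirectional curve fitting relative to DMSO defined activity, with tPA detected by ELISA in chemically treated human bronchial epithelial primary cells at 24 hours.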

[15] = read-out: Thrombomodulin, THBD (gene 7056); test: BSK_CASM3C_Thrombomodulin: BioMAP Diversity Plus: CASM3C Assay for Thrombomodulin Biomarker Activity (AID 2283051); details: primary human coronary artery smooth muscle cells; actives raise or lower the signal;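 also: thrombomodulin protein level measured by ELISA 24 h after dosing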
[16] = read-out: Interleukin-1 alpha (IL1a), IL1A (gene 3552); test: BSK_LPS_IL1a: BioMAP Diversity Plus: LPS Assay for Interleukin-1 alpha (IL1a) Biomarker Activity (AID 2283080); details: primary human HUVEC with PBMC; actives raise or lower the signal
Method in brief: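 Human umbilical vein endothelial cells co-cultured with PBMC and stimulated with LPS; IL-1a measured by ELISA 24 h after dosing. Bidirectional fitting against DMSO; cytotoxicity checked by SRB staining in parallel cultures.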

[17] = BSK_LPS_PGE2: BioMAP Diversity Plus: LPS Assay for Prostaglandin E2 (PGE2) Biomarker Activity (AID 2283082); details: primary human HUVEC with PBMC; actives raise or lower the signal;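 as to AC50: secreted prostaglandin E2 measured by ELISA in LPS-stimulated co-culture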
Method in brief: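 Endpoint derived from bidirectional curve fitting versus DMSO of ELISA-measured PGE2 in LPS-stimulated human primary vascular co-culture (HUVEC with PBMC) harvested at 24 h.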

[18] = CCTE_Harrill_HTTr_Viability_MCF7: CCTE's 6-hour Cell Viability Assessment for the High-Throughput Transcriptomics (HTTr) Platform, in MCF-7 cells cultured in DMEM + 10% fetal bovine serum, Harrill Lab (AID 2284010)
Method in brief: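 Viability measured through PI dye exclusion by high-content imaging at 6 h post-dosing.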

[19] = CCTE_Harrill_HTTr_Apoptosis_MCF7: CCTE's 6-hour Apoptosis Assessment for the High-Throughput Transcriptomics (HTTr) Platform, in MCF-7 cells cultured in DMEM + 10% fetal bovine serum, Harrill Lab (AID 2284011)
Method in brief: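 MCF-7 cells in DMEM + 10% FBS exposed 6 h to chemicals over an eight-point dilution series. Caspase-3/7 activation imaged by high-content CellEvent Green staining; fitted bidirectionally versus DMSO.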

[20] = target: human Thyroid Receptor alpha (THRa1), THRA (gene 7067) (UniProt P10827); test: ATG_THRa1_TRANS: Attagene TRANS-FACTORIAL HepG2 Assay for human Thyroid Receptor alpha (THRa1) (AID 2283014; active = hit-call score of the fitted dose curve at least 0.9, where 1 is the maximum)
Method in brief: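 HepG2 cells transiently transfected with chimeric NR-Gal4 and GAL4-UAS reporter units, dosed 24 h. Reporter mRNA quantified by RT-PCR, fluorescent labeling, HpaI digestion and capillary electrophoresis; gain-of-signal fit versus DMSO.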

Measured: AC50

Sequence of human Thyroid Receptor alpha (THRa1), THRA (gene 7067) (P10827 whole entry, looked up, the tested form may be a part): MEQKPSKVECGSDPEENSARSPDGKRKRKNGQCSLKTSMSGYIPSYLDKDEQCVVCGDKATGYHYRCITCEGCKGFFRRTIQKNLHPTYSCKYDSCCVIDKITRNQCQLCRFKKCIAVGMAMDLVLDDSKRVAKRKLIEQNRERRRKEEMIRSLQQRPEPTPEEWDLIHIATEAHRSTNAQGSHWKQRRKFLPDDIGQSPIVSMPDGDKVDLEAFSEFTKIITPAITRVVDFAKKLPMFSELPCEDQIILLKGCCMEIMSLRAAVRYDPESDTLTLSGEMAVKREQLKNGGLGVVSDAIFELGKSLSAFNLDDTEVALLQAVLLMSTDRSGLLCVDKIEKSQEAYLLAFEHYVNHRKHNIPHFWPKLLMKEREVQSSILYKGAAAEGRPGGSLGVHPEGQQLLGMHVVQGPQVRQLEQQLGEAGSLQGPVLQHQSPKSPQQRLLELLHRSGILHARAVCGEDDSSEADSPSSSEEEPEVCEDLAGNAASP
Sequence of Estrogen-related receptor gamma (Homo sapiens) (P62508 whole entry, looked up, the tested form may be a part): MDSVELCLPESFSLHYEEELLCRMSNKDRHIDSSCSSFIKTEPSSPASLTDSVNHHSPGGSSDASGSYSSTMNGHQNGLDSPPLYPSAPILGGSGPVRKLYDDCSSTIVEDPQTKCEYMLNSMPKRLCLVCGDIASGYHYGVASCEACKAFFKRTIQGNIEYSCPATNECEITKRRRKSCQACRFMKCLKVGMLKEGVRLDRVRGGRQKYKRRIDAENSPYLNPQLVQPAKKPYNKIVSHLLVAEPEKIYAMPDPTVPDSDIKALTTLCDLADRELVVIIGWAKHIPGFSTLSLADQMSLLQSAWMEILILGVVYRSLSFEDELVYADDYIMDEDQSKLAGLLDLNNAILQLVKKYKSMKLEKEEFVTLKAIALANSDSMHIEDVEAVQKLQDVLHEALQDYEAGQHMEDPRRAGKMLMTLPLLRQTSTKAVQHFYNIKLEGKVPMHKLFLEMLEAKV
Sequence of Steroid hormone receptor ERR1 (Homo sapiens) (P11474 whole entry, looked up, the tested form may be a part): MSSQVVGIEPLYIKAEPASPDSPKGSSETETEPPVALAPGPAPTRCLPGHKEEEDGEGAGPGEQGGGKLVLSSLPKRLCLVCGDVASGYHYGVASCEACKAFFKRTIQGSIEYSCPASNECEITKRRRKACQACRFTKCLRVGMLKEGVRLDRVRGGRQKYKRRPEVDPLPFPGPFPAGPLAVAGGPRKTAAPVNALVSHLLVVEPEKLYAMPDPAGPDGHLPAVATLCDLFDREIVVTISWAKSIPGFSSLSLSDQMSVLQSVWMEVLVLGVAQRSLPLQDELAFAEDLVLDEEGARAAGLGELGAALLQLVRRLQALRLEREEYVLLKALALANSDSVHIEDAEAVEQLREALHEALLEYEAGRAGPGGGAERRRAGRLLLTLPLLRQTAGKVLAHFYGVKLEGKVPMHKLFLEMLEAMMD

C=CC(=O)OCC(CC)CCCC (configuration not stated)
active: [3] 28.9 µM | [8] 20 µM | [9] 20 µM
not listed: [20]
inactive: all other assays above

BrCBr
inactive: [20]

COc1cc(OC)nc(Oc2cccc(Oc3nc(OC)cc(OC)n3)c2C(=O)O)n1
inactive: [19]

O=C1C=CC(=O)C=C1
active: [3] 33.2 µM | [4] 12.8 µM | [5] 20 µM | [6] 20 µM and 28.6 µM | [7] 33 µM | [8] 20 µM | [9] 32.9 µM | [10] 28 µM | [12] 1.68 µM and 14.6 µM | [14] 34.9 µM | [15] 8.44 µM and 20 µM | [16] 30.6 µM | [17] 31.7 µM
inactive: [3] | [4] | [20] | [7] | [8] | [9] | [10] | [11] | [13] | [14] | [16] | [17] | [18]
